Source: PubChem BioAssay
In the library only some 10% were active in any assay of this set; here they are far more common.
LMNA splice mod = modulators of lamin A splicing. HeLa LMNA splicing GFP/RFP minigene ratio, 48 h. Potency, µM (highest dose often 46.1 µM), for inactives: at the highest dose ratio change, negative = inhibition, hits mostly inhibitors. hit rate 0.01% among 200,000. AID 1487; active means well fitted inhibition curve with a large enough effect in the signal ratio, with a control signal flat, not every such curve was filed as active; inconclusive means small, poorly fitted or top-dose-only effect, or effect the other way, or a change in a side signal; the % refers to the signal ratio; further: potency means the concentration at half of the fitted maximal effect
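S3 HeLa stable clones carrying a lamin A-EGFP splicing minigene plus DsRed2 were seeded at 600 cells/well in Opti-MEM with 2% FBS, pin-dosed and incubated 48 h at 37°C. Acumen cytometry (488 nm) gave the GFP/RFP total-intensity ratio.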
HPGD inh = HPGD (human) dehydrogenase inhibition; P15428; purified HPGD, NADH fluorescence kinetic, PGE2 substrate; Potency, µM, inactives show at the highest dose activity change, negative = inhibition, most hits filed as inhibitors; hit rate 4.3% among 150,000; AID 894; further: potency means the concentration at half of the fitted maximal effect
Target sequence (P15428 whole entry, looked up): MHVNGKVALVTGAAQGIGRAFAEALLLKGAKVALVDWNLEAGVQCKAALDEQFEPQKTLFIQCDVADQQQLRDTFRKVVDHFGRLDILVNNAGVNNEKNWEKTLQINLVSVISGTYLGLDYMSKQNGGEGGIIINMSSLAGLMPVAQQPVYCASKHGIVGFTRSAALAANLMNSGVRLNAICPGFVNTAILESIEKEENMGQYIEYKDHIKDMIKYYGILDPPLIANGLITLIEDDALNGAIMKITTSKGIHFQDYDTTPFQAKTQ
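NADH formation kinetics: reaction with 30 uM PGE2 and 1 mM NAD+ (final), 20 nM enzyme, Tris-HCl pH 8 with Tween 20, after 15 min compound preincubation at room temperature. Fluorescence change, last versus first of five reads.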
ALDH1A1 block = inhibitors of human aldehyde dehydrogenase 1A1 | Purified ALDH1A1, NADH fluorescence, propionaldehyde substrate | hit rate 7.3% among 220,000 | AID 1030 | Potency, µM (top dose mostly 75.3 µM), for the others: top-dose activity, negative = inhibition, hits mostly inhibitors | P00352;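 further: potency means the concentration at half of the fitted maximal effect; plate controls were no enzyme wells and a reference inhibitor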
Target sequence (P00352 whole entry, looked up): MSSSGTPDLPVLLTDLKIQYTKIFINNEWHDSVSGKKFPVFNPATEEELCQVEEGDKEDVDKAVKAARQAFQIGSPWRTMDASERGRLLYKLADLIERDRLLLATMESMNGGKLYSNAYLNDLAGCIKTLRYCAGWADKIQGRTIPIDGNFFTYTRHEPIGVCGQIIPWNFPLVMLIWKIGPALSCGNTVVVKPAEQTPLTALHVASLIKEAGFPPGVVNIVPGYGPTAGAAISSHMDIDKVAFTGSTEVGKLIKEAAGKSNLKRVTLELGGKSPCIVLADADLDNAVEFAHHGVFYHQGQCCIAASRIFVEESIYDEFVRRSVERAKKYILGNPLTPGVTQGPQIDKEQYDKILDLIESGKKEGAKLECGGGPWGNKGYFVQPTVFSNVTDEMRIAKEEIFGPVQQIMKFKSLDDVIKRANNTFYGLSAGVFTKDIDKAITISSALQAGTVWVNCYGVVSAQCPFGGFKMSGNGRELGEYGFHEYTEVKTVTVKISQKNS
PNC inhibitor = blocks assembly of the perinucleolar compartment; activity change (PNC), negative = inhibition, % at 10 µM; hit rate 3.1% among 140,000; PC3M PTB-GFP, PNC prevalence imaging, 16 h; active compounds read low;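 active means readout at or below -70, meaning at least 70% loss of cells showing the perinucleolar compartment, a nuclear body marking cancer cells; inconclusive means readout between -30 and a set limit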;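 further: plate controls were DMSO wells for no effect and camptothecin positive control wells for full effect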
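Compounds are pinned in duplicate onto adhered PC3M cells stably expressing GFP-tagged PTB and incubated 16 h at 37 C. Cells are then fixed, nuclei stained with Hoechst, and PNC-positive cells counted.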
12-hLO inh = 12-hLO (ALOX12) enzyme inhibition; purified 12-hLO, xylenol orange hydroperoxide absorbance; Potency, µM (doses to about 57.1 µM), for inactives: at the highest dose activity change, negative = inhibition, most hits filed as inhibitors; hit rate 0.12% among 150,000; AID 1452; active means well fitted inhibition curve with a large enough effect; inconclusive means small, poorly fitted or top-dose-only effect; further: potency means the concentration at half of the fitted maximal effect; nearly all actives have a fitted effect of over 55% in size
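Purified human 12hLO (150 nM), preincubated 15 min with compound, then 40 uM arachidonic acid for 30 min, room temperature, Hepes pH 7.0 with 0.01% Triton X-100. Hydroperoxide detected by ferrous iron/xylenol orange; 573/405 nm absorbance ratio gives reaction progress.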
* hit, by the source's call; ? = inconclusive; nt = no result shown; [ ] = remark or other dose. Unless noted, the call rests on the fitted dose curve; in most records, active means well fitted inhibition curve with a large enough effect (not every such curve was filed as active); inconclusive means small, poorly fitted or top-dose-only effect, or another doubt; inactive means no such curve, though single readings can be large or run the other way. Unless noted, on the % scale 0 is the no-effect control and ±100 the full control effect.

SMILES	LMNA splice mod	HPGD inh	ALDH1A1 block	PNC inhibitor	12-hLO inh
COc1ccccc1/C=C(/CC(=O)NCc1ccc2c(c1)OCO2)c1nc2ccccc2s1	?	-13%	1.4µM*	?	-3%
CO/N=C(\C)CCN1CCc2nc(-c3ccccc3)c(-c3ccccc3)cc2C1	nt	nt	13%[13.5 µM]	nt	nt
COc1ccc(C(=O)CC(=O)c2ccc(C(C)(C)C)cc2)cc1	?	-6%	?	nt	-7%
O=C(Nc1ccc2[nH]c(=S)sc2c1)Nc1ccccc1F	?	nt	1µM*	nt	nt
O=C(O)/C(=C\c1ccccc1)c1ccccc1	nt	-13%	11%[13.5 µM]	nt	6%[11.4 µM]
COc1ccccc1-c1cc(C(=O)NCc2ccco2)no1	-4%	20µM*	-14%	-13	-5%
CC1CCN(C(=O)C(C)Sc2nc(-c3ccccc3)cc(C(F)(F)F)n2)CC1 (stereo unspecified)	-9%	16µM*	?	-12	-3%
O=C(CN(Cc1ccc2c(c1)OCO2)C(=O)CNS(=O)(=O)c1ccccc1)NCc1ccco1	7%	-9%	4.5µM*	-27	-2%
Cc1ccc(C=C2C(=O)c3ccccc3C2=O)o1	-2%	-7%	-16%	-23	-4%
COc1ncc2nc(-c3cc(F)cc(F)c3)c(=O)n(Cc3cccs3)c2n1	nt	-24%	?	nt	-9%
CCC(CC)C1C(C#N)=C(N)SC(N)=C1C#N	4%	-22%	?	2	-14%
CC(C)(C)NC(=O)COC(=O)CCC(=O)c1cccs1	5%[46 µM]	nt	-1%	nt	nt
O=c1c(CCc2ccccc2)nc2cnc(N3CCOCC3)nc2n1CCc1ccccc1	14%	nt	?	nt	nt
Cc1ccc(N2C(=O)N(CC(=O)C(C)(C)C)c3ccccc3S2(=O)=O)cc1C	5%[46 µM]	nt	nt	nt	nt
COc1cccc(-c2nnc3sc(-c4ccco4)nn23)c1	1%	?	28µM*	22	1%
Cc1c(NC(=O)CSc2ncnc3ccccc23)c(=O)n(-c2ccccc2)n1C	?	nt	1%	nt	nt
CC(C)C(NC(=O)c1ccccc1F)C(=O)NCCc1ccccn1 (stereo unspecified)	nt	nt	3%	nt	nt
Cc1cccc(N2CCN(C(=O)C3CCN(S(=O)(=O)c4cn(C)cn4)CC3)CC2)c1C	-1%[46 µM]	nt	nt	nt	nt
CC(C)(CNC(=O)c1sc2cc(F)ccc2c1Cl)N1CCOCC1	?	-19%	-8%	-92*	-2%
CCCCN1CCCC[C@H]1C(=O)Nc1c(C)cccc1C	-22%	-9%	5%	nt	3%[0.00818 µM]
O=C(/C=C/c1c(F)cccc1Cl)c1ccc(F)cc1	?	13µM*	-44%	60	?
Cc1ccc(/C(O)=C2/C(=O)C(=O)N(CCN3CCOCC3)C2c2ccccn2)cc1 (stereo unspecified)	-4%	-6%	?	-19	-10%
OCCC1CN(Cc2cccn2-c2cccnc2)CCN1C1CCCCC1 (stereo unspecified)	nt	nt	5%	nt	nt
CCOC(=O)c1nc(C)sc1-c1ccnn1S(=O)(=O)c1ccc(C)cc1	nt	nt	3.2µM*	nt	nt
O=C(O)c1ccc([N+](=O)[O-])c(P(=O)(O)O)c1	nt	-5%	0%[13.5 µM]	nt	1%[11.4 µM]
SMILES	LMNA splice mod	HPGD inh	ALDH1A1 block	PNC inhibitor	12-hLO inh
O=C(O)c1ccccc1C(=O)Nc1nccs1	2%	-2%	9%	29	1%
CC(C)(C)OC(=O)N1CCC(c2c(C(=O)Nc3ccc4c(c3)OCCO4)cnn2-c2ccc(Cl)cc2)CC1	6%[46 µM]	nt	nt	nt	nt
COc1ccc(OC)c(S(=O)(=O)NCCc2csc3nc(-c4ccccc4)nn23)c1	-5%[46 µM]	nt	nt	nt	nt
COc1ccc(C(=O)N2CCC3(CCCN(Cc4ccccc4)C3)CC2)cc1	nt	-8%	-5%	nt	-2%
CCCCCC(=O)NC(=S)Nc1ccccc1C(=O)OC	8%	-10%	?	-9	?
COc1cc(C2N(c3ccccn3)C(=O)C3CCCN32)cc(OC)c1OC (stereo unspecified)	9%	nt	22µM*	?	-4%
C/C(Cn1cnc([N+](=O)[O-])n1)=N\NC(=O)c1cccc(F)c1	-2%	0%	?	-88*	1%
C/C(Cl)=C\Cn1c(O)c(N=NC(N)=S)c2ccccc21	?	nt	1µM*	nt	nt
COc1ccc(NC(=O)CNS(=O)(=O)c2ccc(Cl)cc2)cc1OC	-1%	-2%	8%	-114*	1%
COc1ccc(N=CC2=C(O)CC(C)(C)CC2=O)cc1	1%	-5%	7.9µM*	-23	0%
O=c1c2ccccc2nc(/C=C/c2ccc([N+](=O)[O-])cc2)n1CCCO	?	-12%	?	?	4%
N#Cc1c(NC(=O)CSc2nnnn2C2CCCC2)sc2c1CCCC2	-5%	-21%	3.5µM*	-2	-1%
COc1ccc(NS(=O)(=O)c2cc(C(=O)O)ccc2C)cc1	8%	-7%	3%	51	2%
Cc1ccc(C(=O)c2cc([N+](=O)[O-])ccc2N2CCOCC2)cc1C	?	-16%	32µM*	?	-14%
COC(=O)c1ccc(CSC(=N)N)o1	?	nt	3%	nt	nt
CC(C)=N/N=C1/NC(=O)C(CC(=O)Nc2cc(Cl)ccc2C)S1 (stereo unspecified)	?	-11%	-9%	2	0%
Cc1occc1-c1nnc(SCC(=O)N2CCc3ccccc32)o1	11%	-12%	0.79µM*	-29	-3%
COc1cc(/C=C/C(=O)O)ccc1O	nt	-23%	-3%	nt	-1%
CC12CCC(c3c(C(=O)O)nn(-c4ccccc4)c31)C2(C)C (stereo unspecified)	-1%	-6%	9%	-127*	2%
O=C(CSc1nc2cccnc2n1Cc1ccccc1)NCc1ccco1	6%	32µM*	25µM*	31	3%
NS(=O)(=O)c1ccc(NC(=O)CSC2=NC(=O)C(c3ccccc3)C(=O)N2)cc1 (stereo unspecified)	8%	nt	?	32	-2%
C=CSc1sc(Cl)c(N(C)C)c1[N+](=O)[O-]	-9%[46 µM]	nt	7.9µM*	nt	nt
CCOc1cc(OCC)cc(C(=O)Nc2cccnc2)c1	5%	-2%	-3%	-91*	-5%
COc1ccc(CNC(=O)[C@H](C)[C@H]2C[C@]2(C)[C@H](NC(=O)OCc2ccccc2)c2ccccc2)cc1OC	nt	-10%	3.5µM*	nt	-4%
Cc1ccc(S(=O)(=O)N2CCOCC2)cc1NC(=O)COC(=O)CNC(=O)c1ccc(Oc2ccccc2)cc1	7%	-11%	-11%	?	1%
SMILES	LMNA splice mod	HPGD inh	ALDH1A1 block	PNC inhibitor	12-hLO inh
O=S(=O)(NCC(c1cccnc1)N1CCOCC1)c1ccc(Cl)cc1 (stereo unspecified)	12%[9.22 µM]	nt	28µM*	nt	nt
O=C(CCCn1c(=O)[nH]c2ccsc2c1=O)N1CCCCC1	14%	14µM*	-7%	?	-4%
CCCNC(=O)Cn1c(=O)/c(=C\c2ccc(-c3ccc([N+](=O)[O-])cc3)o2)s/c1=C\C(=O)C(C)(C)C	?	-11%	4%	?	-3%
CCOC(=O)c1ccc(N2Cc3ccccc3C2)cc1O	-1%	-18%	20µM*	?	-4%
CC[C@H](C)[C@H](NC(=O)[C@H](C)NC(=O)[C@H](CC(N)=O)NC(=O)[C@H](CCCCN)NC(=O)[C@H](Cc1ccccc1)NC(=O)[C@H](CC(C)C)NC(=O)[C@@H](NC(=O)[C@@H](NC(=O)[C@H](CC(C)C)NC(=O)[C@@H]1CCCN1C(=O)[C@@H](NC(=O)[C@H](CCC(N)=O)NC(=O)[C@H](CO)NC(=O)[C@H](CCCCN)NC(=O)[C@H](CCC(=O)O)NC(=O)[C@H](CO)NC(=O)[C@@H](NC(=O)[C@H](CCSC)NC(=O)[C@H](Cc1ccccc1)NC(=O)CNC(=O)CNC(=O)[C@@H](N)Cc1ccc(O)cc1)[C@@H](C)O)[C@@H](C)O)C(C)C)[C@@H](C)O)C(=O)N[C@H](C(=O)N[C@@H](CCCCN)C(=O)N[C@@H](CC(N)=O)C(=O)N[C@@H](C)C(=O)N[C@@H](Cc1ccc(O)cc1)C(=O)N[C@@H](CCCCN)C(=O)N[C@@H](CCCCN)C(=O)NCC(=O)N[C@@H](CCC(=O)O)C(=O)O)[C@@H](C)CC	nt	nt	3%	nt	nt
CCc1ccc(CNC(=O)CCN2C(=O)COc3ccccc32)cc1	16%[46 µM]	nt	nt	nt	nt
